One test deals with RHOF. As to the kind of experiment: pooled miR-30 sensor sort-seq; sequence = guide strand. To be noted: shRNA.
For the sequence TTCCTCAGGTCTGTCTTGCAGC, the sensor-assay potency score (higher = more potent) was -0.598.
The same measure, in the same setting: the value for TAGAGAGCAGCTCGGATCTGTT was -0.736; that for TAGTCTTCTTGCCCGGCCGTGT was -1.09.
On the same count and under the same terms, the value for AAACTTGGCGGAACATTCCAGG was -0.805; that for TTGATGAGGACGTTGTCGTAGC was 0.173; that for TAGGTGATGGGCTCCAGCTGGG was -0.461.
As for TTCAGCTCCTTCCTGCCCGGAC, the sensor-assay potency score (higher = more potent) was -0.816.
Still for that read-out and setting: the value for TTGCTGCCAACGGTCACGCTGG was -0.873.
On to TACTTCTCGAACACCGATGGGG, for which the sensor-assay potency score (higher = more potent) turned out to be 0.0393.
Sequence ATGAGCAGCGAGGTCTTGCCGC registered a sensor-assay potency score (higher = more potent) of -1.07.
Same read-out and setting: to TAGCAGATGAGCACGAGGTGGG belongs 0.0207; to TCCAGGTAGAGAGCAGCTCGGA, -1.54.

In the next test the target is RHOH. The description is as above. To be noted: shRNA.
Regarding TAAGGGCTGAGCACTCCAGGTA, the sensor-assay potency score (higher = more potent) is -0.636.
As to TGTTCTCGTACACTGTGGGCTT, the sensor-assay potency score (higher = more potent) was -0.393.
The same measure, in the same setting: to TTCAGGAATGAGTTATGGTTGG belongs -0.949.
Still for that read-out and setting: the value for TCCGGGAAGGTCTCGGAGGTGA was -1.75; that for TTGACGGCAGTTCGGACGGCGC was -1.65; that for TTCTTCAAGTTCAGGAATGAGT was -0.86.
Regarding TTCCATGGCATTGACGCAGGAG, the sensor-assay potency score (higher = more potent) came to 0.27.
Further: reference of the scale not given here.
